Test results reported in PubChem BioAssay AID1159580 (chemical genetic matrix, 2015).
Several values for one entry are separate records, joined by “and”; a condition that tells them apart may be missing. Equal entries are not always repeated. Hit rate of the full screen: of about 5,500 compounds, about 2,000 (36%) were called active. Inconclusive results (about 18%) are left out. No stated cut-off is given here; in the data, active means normalized growth mostly below about 0.91 (no sharp cut-off); inconclusive means no clear call, values can overlap the other calls; inactive means mostly above about 0.92. Some of the results follow.

Test: chemical genetic growth profiling, strain panel (AID 1159580);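 further: tested at 20 µM; growth read once vehicle control cultures reached saturation at 30 °C; 1 = growth at the plate median or of vehicle wells; lower values mean less growth of the strain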
Conditions: S. cerevisiae deletion strains, growth OD

Measured: normalized growth

Cc1ccc(C(=O)c2ccc(CC(=O)O)n2C)cc1
inactive: locus YAL021C, strain ccr4, hits give low values 1.03 | locus YAL026C, strain drs2, hits give low values 1.02 | locus YAL030W, strain snc1, hits give low values 1.01 | locus YBL061C, strain skt5, hits give low values 1.01 | locus YBR009C, strain hhf1, hits give low values 0.973 | locus YBR021W, strain FUR4, hits give low values 1.01 | locus YBR023C, strain chs3, hits give low values 1 | locus YBR229C, strain ROT2, hits give low values 1 | locus YBR231C, strain swc5, hits give low values 1.02 | locus YBR279W, strain paf1, hits give low values 1 | locus YCL011C, strain gbp2, hits give low values 0.999 | locus YCL016C, strain dcc1, hits give low values 0.996 | locus YCL029C, strain bik1, hits give low values 0.968 | locus YCL061C, strain MRC1, hits give low values 0.995 | locus YCL069W, strain vba3, hits give low values 0.986 | locus YCR088W, strain abp1, hits give low values 1 | locus YDL005C, strain med2, hits give low values 1.03 | locus YDL035C, strain GPR1, hits give low values 1.01 | locus YDL040C, strain nat1, hits give low values 1.01 | locus YDL074C, strain BRE1, hits give low values 1.01 | locus YDL101C, strain DUN1, hits give low values 1.01 | locus YDL134C, strain PPH21, hits give low values 0.996 | locus YDL185W, strain tfp1, hits give low values 0.977 | locus YDL192W, strain arf1, hits give low values 0.98 | locus YDR001C, strain nth1, hits give low values 1 | locus YDR069C, strain doa4, hits give low values 0.999 | locus YDR101C, strain arx1, hits give low values 0.985 | locus YDR137W, strain rgp1, hits give low values 1 | locus YDR150W, strain NUM1, hits give low values 1.01 | locus YDR159W, strain sac3, hits give low values 0.956 | locus YDR162C, strain NBP2, hits give low values 0.995 | locus YDR195W, strain ref2 1.03 | locus YDR297W, strain sur2, hits give low values 0.991 | locus YDR318W, strain mcm21, hits give low values 0.956 | locus YDR334W, strain swr1, hits give low values 1.01 | locus YDR335W, strain msn5, hits give low values 1.01 | locus YDR388W, hits give low values 0.972 | locus YDR392W, strain spt3, hits give low values 0.88 | locus YDR502C, strain sam2, hits give low values 0.97 | locus YEL003W, strain gim4, hits give low values 1.01 | locus YEL037C, strain rad23, hits give low values 0.999 | locus YEL061C, strain CIN8 (second series), hits give low values 0.999 | locus YEL061C, strain CIN8, hits give low values 0.998 | locus YER015W, strain faa2, hits give low values 1.01 | locus YER016W, strain bim1, hits give low values 0.999 | locus YER110C, hits give low values 0.969 | locus YER111C, strain swi4, hits give low values 1.01 | locus YER155C, strain BEM2 (second series), hits give low values 0.957 | locus YER155C, strain BEM2, hits give low values 0.996 | locus YER167W, strain BCK2, hits give low values 0.998 | locus YFR010W, strain ubp6, hits give low values 0.997 | locus YGL078C, strain dbp3, hits give low values 0.977 | locus YGL086W, strain mad1, hits give low values 0.985 | locus YGL167C, strain pmr1, hits give low values 1.01 | locus YGL173C, strain kem1, hits give low values 0.985 | locus YGL227W, strain vid30, hits give low values 1 | locus YGL240W, strain doc1, hits give low values 1.01 | locus YGL248W, strain PDE1, hits give low values 1.02 | locus YGL253W, strain hxk2, hits give low values 0.992 | locus YGR078C, strain PAC10, hits give low values 1 | locus YGR135W, strain pre9, hits give low values 0.97 | locus YGR229C, strain SMI1, hits give low values 1.01 | locus YGR252W, strain gcn5, hits give low values 0.975 | locus YHR013C, strain ard1, hits give low values 1.03 | locus YHR027C, strain rpn1, hits give low values 1.01 | locus YHR030C, strain SLT2, hits give low values 1 and 0.957 | locus YHR079C, strain IRE1 (second series), hits give low values 0.964 | locus YHR079C, strain IRE1, hits give low values 0.976 | locus YHR094C, strain hxt1, hits give low values 0.973 | locus YHR129C, strain ARP1, hits give low values 1 | locus YHR142W, strain chs7, hits give low values 1.02 | locus YHR200W, strain rpn10, hits give low values 0.979 | locus YIL066C, strain RNR3, hits give low values 1 | locus YIL073C, strain SPO22, hits give low values 0.924 | locus YIL125W, strain kgd1, hits give low values 0.985 | locus YIR030C, strain dcg1, hits give low values 0.978 | locus YJL092W, strain hpr5, hits give low values 1.02 | locus YJL095W, strain BCK1 (second series), hits give low values 1.02 | locus YJL095W, strain BCK1, hits give low values 1.01 and 0.969 | locus YJL115W, strain asf1, hits give low values 1.03 | locus YJL129C, strain trk1, hits give low values 1.02 | locus YJL134W, strain LCB3, hits give low values 1 | locus YJL154C, strain vps35, hits give low values 1.01 | locus YJL164C, strain tpk1, hits give low values 0.997 | locus YJL166W, strain qcr8, hits give low values 1.02 | locus YJL168C, strain set2, hits give low values 0.975 | locus YJL187C, strain SWE1 (second series), hits give low values 1 | locus YJR043C, strain POL32, hits give low values 0.995 | locus YJR066W, strain TOR1, hits give low values 0.929
